PME-1 inh = blocks human protein phosphatase methylesterase 1. Q9Y570. recombinant PME-1, FP-Rh probe fluorescence polarization. inhibition, % at 5.9 µM. 320,000 compounds, 0.53% hits. AID 2130;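 active = inhibition above the campaign mean of all compounds plus 3 SD, cut at about 26% in these data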;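 also: competitive labeling of PME-1 active site by serine hydrolase directed probe; 0% = PME-1 with DMSO and 100% = wells lacking PME-1 enzyme; inhibitors block probe labeling so polarization falls and inhibition rises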
LYPLA2 inh = counter-screen for PME1 inhibitors: inhibitors of human LYPLA2; recombinant LYPLA2, FP-Rh probe fluorescence polarization; AID 2177; inhibition, % at 5.9 µM; 320,000 compounds, 0.38% hits;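 active = inhibition above the screen-wide mean plus 3 SD, limit set per campaign, cut at about 26% in these data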;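 also: 0% = LYPLA2 with DMSO and 100% = wells lacking LYPLA2 enzyme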
Target sequence (O95372 whole entry, looked up): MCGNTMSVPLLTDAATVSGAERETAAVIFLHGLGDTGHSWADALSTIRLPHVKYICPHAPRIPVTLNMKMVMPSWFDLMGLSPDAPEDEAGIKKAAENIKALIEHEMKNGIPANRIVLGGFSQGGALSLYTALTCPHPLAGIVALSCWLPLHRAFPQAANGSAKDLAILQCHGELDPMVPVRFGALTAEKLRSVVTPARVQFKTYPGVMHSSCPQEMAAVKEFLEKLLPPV
PP1 counter = blocks human PP1-alpha phosphatase, a PP5 counter-screen; P62136; purified PP1alpha, OMFP fluorescence; inhibition, % at 6.7 µM; 320,000 compounds, 0.9% hits; AID 2235;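 active = inhibition above the mean inhibition of all tested compounds plus 3 SD, computed separately for each screening campaign, cut at about 15% in these data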
Target sequence (P62136 whole entry, looked up): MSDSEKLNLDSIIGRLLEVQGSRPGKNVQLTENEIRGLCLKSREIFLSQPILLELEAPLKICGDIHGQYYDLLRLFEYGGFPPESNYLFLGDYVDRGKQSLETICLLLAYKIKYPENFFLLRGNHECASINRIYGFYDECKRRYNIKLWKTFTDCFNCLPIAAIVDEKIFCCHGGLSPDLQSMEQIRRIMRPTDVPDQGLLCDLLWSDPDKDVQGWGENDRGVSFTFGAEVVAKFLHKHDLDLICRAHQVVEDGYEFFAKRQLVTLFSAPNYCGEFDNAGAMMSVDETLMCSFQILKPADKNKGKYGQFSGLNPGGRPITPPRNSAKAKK
LYPLA1 inh = blocks human lysophospholipase 1, a PME1 counter-screen. O75608. recombinant LYPLA1, FP-Rh probe fluorescence polarization. inhibition, % at 5.9 µM. 320,000 compounds, 0.16% hits. AID 2174;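 active = inhibition above the mean of all tested compounds plus 3 SD, set per campaign, cut at about 14% in these data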;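 also: inhibitors block serine hydrolase probe labeling of LYPLA1 so polarization falls; 0% = enzyme with DMSO and 100% = wells lacking LYPLA1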
PP5 primary = inhibitors of human protein phosphatase 5 (PP5); P53041; 320,000 compounds, 0.18% hits; purified PP5c, OMFP substrate fluorescence; inhibition, % at 6.7 µM;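 active = inhibition above the campaign's mean inhibition across all tested compounds plus 3 SD, cut at about 9.5% in these data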;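 also: 0% = DMSO only and 100% = 100 µM cantharidin control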
Fam108B inh = Fam108B inhibition, counter-screen for RBBP9 inhibitors. recombinant Fam108B, FP-Rh probe fluorescence polarization. inhibition, % at 9.51 µM. 300,000 compounds, 0.33% hits;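 active = inhibition above the screen mean inhibition plus 3 SD, computed separately per campaign, cut at about 18% in these data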;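 also: inhibitors lower polarization as less probe binds the enzyme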
PP1 inh confirm = human PP1 phosphatase inhibition, confirmation; shares compounds with PP1 counter; purified PP1alpha, OMFP substrate fluorescence; inhibition, % at 6.7 µM; 1,900 compounds, 52% hits; AID 2358;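 active = mean PP1 inhibition above a set limit taken from the earlier primary screen, cut at about 15% in these data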
PP5 inh counter = counter-screen for PP1 inhibitors: human PP5 phosphatase inhibition; inhibition, % at 6.7 µM; 1,900 compounds, 4% hits; purified PP5c, OMFP fluorescence; shares compounds with PP1 counter;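 active = mean PP5 inhibition over triplicate wells above about 9.5% taken from the earlier PP1 screen, limit read from the data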
Starred values were filed as active, the others as inactive; / = not tested or not shown. A selection: hits, their analogues and other compounds. The true share with any hit is near 1.8%.

SMILES	PME-1 inh	LYPLA2 inh	PP1 counter	LYPLA1 inh	PP5 primary	Fam108B inh	PP1 inh confirm	PP5 inh counter
CC(=O)c1cccc(NC(=O)CN2CCc3cc4c(cc3C2C)OCCCO4)c1 (stereo unspecified)	2	3	-4	-2	4	-1	/	/
Cc1[nH]n2c(=O)cc(C(C)(C)C)nc2c1-c1ccccc1	0	8	24*	2	1	6	18*	-1
O=C(c1ccco1)N1CCN(c2ncnc3c2nnn3Cc2ccccc2Cl)CC1	8	17	41*	8	3	7	44*	-4
Cc1cc(-c2csc(N)n2)c(C)n1CCc1ccccc1	-1	1	21*	-7	0	1	20*	-1
CN(CC(=O)Nc1ccc(Cl)c(C(F)(F)F)c1)C(=O)CCCNC(=O)c1ccc(Cl)cc1	0	-4	-1	-3	5	/	/	/
CC1CCc2c(sc3nc(CN4CCOCC4)nc(N4CCc5ccccc5C4)c23)C1 (stereo unspecified)	8	1	21*	0	4	10	10	-4
Cc1ccc2[nH]c(=O)c(-c3nc4cc(C)ccn4c3NCc3ccco3)cc2c1	4	4	18*	3	1	0	21*	3
Cc1ccc(OCC(=O)N2CCC3(CC2)CC(=O)c2ccccc2O3)cc1	3	6	-3	4	-1	-3	/	/
O=C(Nc1nc(-c2ccccn2)cs1)c1cccc(-n2cnnn2)c1	2	1	27*	-2	-1	2	21*	-2
COC(=O)c1ccccc1S(=O)(=O)NCc1nc2nc(C)cc(C)n2n1	-2	3	-2	0	1	-3	/	/
CC(=O)Nc1nnc(CCS(=O)(=O)c2ccc(C)cc2)s1	-3	0	-5	2	-1	2	/	/
CCOc1cccc(/C=C/c2ccc3cccc(O)c3n2)c1OC	-6	-8	21*	-5	2	-7	15*	-2
Cc1ccc(S(=O)(=O)N2[C@@H](c3ccc(Cl)cc3)C(C(=O)O)=CC[C@H]2c2ccc(Cl)c(Cl)c2)cc1	-11	-17	21*	-12	3	-14	16*	3
CCOc1cccc(-c2nn(-c3ccccc3)cc2/C=C(/C#N)C(=O)NCCCn2ccnc2)c1	-1	-8	26*	-7	3	-6	17*	4
C#CCOCCOCCOCCNc1nc(N2CCOCC2)nc(N2CCN(C(=O)CCCCCCCCCCNC(=O)[C@@H]([C@H](C)CC)n3cc(CCCCCN)nn3)CC2)n1	0	9	11	-2	0	2	/	/
O=C(NCCC1CCCCN1S(=O)(=O)c1ccc(Cl)cc1)C(=O)NCc1ccncc1 (stereo unspecified)	-1	13	31*	0	2	2	-3	1
CCCCCc1c2c(cc(O)c1C(=O)O)OC(=O)c1c(cc(OC)cc1C(=O)CCCC)O2	8	8	25*	0	5	3	28*	2
CCc1ccc(NC(=O)COC(=O)c2nc3nc(C)cc(C)n3n2)cc1	2	1	1	-1	-1	/	/	/
Cc1cc(C(=O)COC(=O)CC2Sc3ccccc3NC2=O)c(C)n1-c1ccccc1 (stereo unspecified)	-7	-7	23*	-2	3	-2	9	-2
O=C(NCCc1ccccc1)c1ccccc1F	-6	2	-5	-1	2	3	/	/
CCOC(=O)C1CCN(C(=O)Nc2ccc3c(c2)nc(C)n3C)CC1	4	3	-3	-1	3	-4	/	/
COc1ccc(C(=O)N/N=C/c2ccc3cccc(O)c3n2)cc1	-14	-12	20*	-10	-4	2	5	2
Cc1ccc2[nH]c3c(c2c1)CCN(C)C3	1	4	0	2	-3	-1	/	/
CC(C)(C)C1CCC2(CC1)CC(=O)c1ccccc1O2 (stereo unspecified)	-5	-10	-3	-4	4	-1	/	/
C=C(C)C(=O)Nc1cccc(C2=NOC3(C2)C[C@H](C(N)=O)N(C(=O)CC#N)C3)c1 (stereo partly specified)	-24	-8	37*	-7	-2	-5	9	0
SMILES	PME-1 inh	LYPLA2 inh	PP1 counter	LYPLA1 inh	PP5 primary	Fam108B inh	PP1 inh confirm	PP5 inh counter
Cn1c(C=O)c(C#Cc2ccccc2)c2ccccc21	-7	-6	-2	-1	-1	/	/	/
COc1ccc(NC(=O)CC(CC(=O)O)c2cc(OC)c(OC)c(OC)c2)cc1 (stereo unspecified)	-5	2	0	0	2	2	/	/
CC(=O)Oc1c(C(=O)c2nnc(C)o2)c(=O)n(C)c2ccccc12	-10	0	1	-1	3	-2	/	/
COc1ccc(C2=CC3=CC(=O)C(C)(O)C(=O)C3=CO2)cc1 (stereo unspecified)	11	9	18*	3	-3	12	13	0
c1ccc(CNc2nc(NCc3ccccc3)c3ccccc3n2)cc1	-28	-5	34*	-4	4	-2	23*	2
COC(=O)c1ccccc1NC(=O)CSc1nc(N)cc(=O)[nH]1	5	-2	26*	0	1	0	-7	-7
Cc1ccc(C(=O)Nc2nc(-c3ccccn3)cs2)cc1S(=O)(=O)N1CCOCC1	2	-4	31*	-6	7	/	35*	-1
CCCCCCCCCCOC(=O)Cn1c(COc2cccc(C)c2)[n+](C)c2ccccc21	0	9	42*	2	5	3	16*	4
Fc1cccc(Cl)c1CSc1ccc(-c2cccnc2)nn1	4	21	58*	3	2	1	-1	-1
COc1ccc(CN(C)C(=O)c2cnc(OC)cc2C(F)(F)F)c(OC)c1	6	0	-2	0	-1	3	/	/
O=C(c1ccsc1)N1CCCC(Nc2cccc(F)c2)C1 (stereo unspecified)	-1	7	0	3	3	-3	/	/
COc1ccc(/C=N/OCc2ccc(Br)cc2)c(OC)c1	-5	-2	-3	-5	1	-2	/	/
CCN(Cc1ccccc1)S(=O)(=O)c1ccc(C(=O)Nc2nnc(-c3ccccc3OC)o2)cc1	-8	1	30*	-6	-2	-4	30*	1

Screening results as filed in PubChem BioAssay.
